# Assay outcomes deposited in PubChem BioAssay by Broad Institute.
# Hits are enriched below; roughly 1.5% of the tested compounds scored in any of these assays.
# RAD52 inh: RAD52 DNA annealing inhibitors, primary screen, biochemical, FRET, single point, set 2. recombinant RAD52 DNA annealing, FRET fluorescence. inhibition, % at 18.7 µM. hit rate 0.46% among 360,000. AID 651710, 2012;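 active = every replicate showing at least 50% inhibition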
# Target sequence (P43351 whole entry, looked up): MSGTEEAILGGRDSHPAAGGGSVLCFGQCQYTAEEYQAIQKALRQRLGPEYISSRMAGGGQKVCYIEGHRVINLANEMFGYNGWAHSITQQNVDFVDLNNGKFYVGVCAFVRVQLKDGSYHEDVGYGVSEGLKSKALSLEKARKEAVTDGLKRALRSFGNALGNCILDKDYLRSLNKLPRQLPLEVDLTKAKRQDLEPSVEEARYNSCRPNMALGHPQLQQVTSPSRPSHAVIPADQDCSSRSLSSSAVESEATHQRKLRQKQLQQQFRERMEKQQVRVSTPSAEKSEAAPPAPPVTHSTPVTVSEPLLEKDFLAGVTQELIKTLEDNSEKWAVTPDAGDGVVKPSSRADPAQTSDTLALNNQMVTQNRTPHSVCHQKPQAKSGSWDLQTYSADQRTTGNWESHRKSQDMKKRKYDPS
# CASP6 VEID inh: human caspase-6 inhibitors, primary screen, biochemical, VEID-R110 fluorescence, single point, set 2; P55212; purified caspase-6, Z-VEID-R110 cleavage fluorescence; inhibition, % at 12.5 µM; hit rate 0.53% among 350,000; AID 686996, 2013;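 active = mean inhibition across replicates at least about 35%, with every replicate also reaching that limit, limit read from the data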;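 note: 0% = median of neutral control wells and 100% = no fluorescence left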
# miR-122 sensor: miR-122 Renilla sensor signal increase in Huh7, primary screen, miR-122 inhibitor project, cell-based, single point, plate reader. Huh7 miR-122 Renilla luciferase sensor, 48 h; neutral wells = 0, positive control = 100. activation (reporter increase), % at 12.5 µM. hit rate 0.3% among 340,000. AID 602342, 2012;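 active = mean replicate activation score at least 90 and every replicate individually at or above 90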;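 note: higher luciferase means less miR-122 activity so hits act as miR-122 inhibitors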
# NSD2 inh: NSD2 histone methyltransferase inhibitors, primary screen, biochemical, AlphaScreen, single concentration, set 2 | Histone-lysine N-methyltransferase NSD2 (Homo sapiens), O96028 | NSD2 peptide methylation, 120 min | inhibition, % at 12.5 µM | hit rate 0.54% among 310,000; in the data active = inhibition above about 50%
# MLL AF4-AF9 inh: inhibitors of AF4 peptide binding to AF9, primary screen, biochemical, AlphaScreen, biotin-AF4 peptide, FLAG-AF9, single point | hit rate 0.47% among 350,000 | AID 651704, 2012 | Protein AF-9 (Homo sapiens), P42568 | inhibition, % at 10 µM;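 active = every replicate reaching a set inhibition limit, whatever the replicate mean, cut at about 25% in these data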;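 note: 0% = plate neutral control median and 100% = total signal loss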
# AlphaScreen art: AlphaScreen signal interference with preloaded methylated product, dose response, artefact control for NSD2 inhibitor project, biochemical, cherry-picked samples; shares compounds with NSD2 inh; AlphaScreen artifact counterscreen, preloaded methylated H4 peptide; AC35, µM (doses to about 10 µM), for inactives: at the top dose activity change, negative = signal loss; hit rate 9.4% among 1,500; call rule not given here
# An asterisk follows results filed as active; ? = inconclusive; nt = not tested or not shown; [ ] = remark or other dose.
SMILES,RAD52 inh,CASP6 VEID inh,miR-122 sensor,NSD2 inh,MLL AF4-AF9 inh,AlphaScreen art
Cc1ccc(C)c(N2C(=N)S/C(=C\c3ccc(-c4ccccc4C(=O)O)o3)C2=O)c1,-84,37*,-9,54*,-5,-3%
CN(C)S(=O)(=O)c1cccc(NC(=O)c2cc([N+](=O)[O-])ccc2N2CCCCC2)c1,-7,2,nt,0,7,nt
COCc1[nH][nH]c(=O)c1C=NCC(=O)OC,-10,-5,-4,51*,-2,-6%
O=S(=O)(Cc1ccccc1)NCc1cccnc1,nt,nt,19,-2,nt,nt
Cc1oc(-c2cccs2)nc1CN1CCN(CCC(C)C)C(CCO)C1 (configuration not stated),-17,-1,nt,-1,-3,nt
COc1ccc(NC(=O)Nc2ccc3c(c2)CC(=O)N([C@H](C)CO)C[C@H](C)[C@@H](CN(C)Cc2ccc(-c4ccccc4)cc2)O3)cc1,49,2,-13[16.7 µM],nt,0,nt
C#CCOCCOCCOCCNc1nc(N2CCN(C(=O)C([C@@H](C)O)n3cc([C@@H](N)CCCCN)nn3)CC2)nc(N2CCN(C(=O)[C@H](CC(N)=O)n3cc(C(N)[C@@H](C)CC)nn3)CC2)n1 (some centres not stated),15,-208,-3,nt,21,nt
COc1cc(/C=N/N2CCN(C3c4ccccc4-c4ccccc43)CC2)cc(OC)c1OC,-10,0,nt,144*,10,2%[5 µM]
Cc1noc(C)c1NC(=O)N(C)C[C@@H]1Oc2ccc(NC(=O)Nc3ccccc3)cc2C(=O)N([C@H](C)CO)C[C@H]1C,-1,-1,3[16.7 µM],nt,-3,nt
CO[C@@H]1CN(C)C(=O)c2ccc(NC(=O)C3CCCC3)cc2OC[C@H](C)N(C)C[C@H]1C,-12,-1,-5[16.7 µM],nt,-2,nt
CCCC(=O)Nc1ccc2c(c1)C(=O)N(C)C[C@H](OC)[C@H](C)CN(Cc1ccccc1)[C@@H](C)CO2,-9,-5,15[16.7 µM],nt,2,nt
CO[C@H]1CN(C)C(=O)c2cc(NC(=O)c3cnccn3)ccc2OC[C@@H](C)N(C(C)=O)C[C@@H]1C,-23,-1,nt,nt,-3,nt
C[C@H](CO)N1C[C@H](C)[C@@H](CN(C)C)Oc2ccc(NC(=O)NC3CCCCC3)cc2C1=O,-3,0,6[16.7 µM],nt,2,nt
CN1CCN(C(=O)c2cc3c(c(-c4cccc(-c5cc6ccccc6o5)c4)n2)[C@H](CCO)N(S(=O)C(C)(C)C)C3)CC1 (some centres not stated),0,-1,-2,nt,8,nt
CCN(CC)CC(C)(C)C(=O)/C=C/c1ccc(/C=C/C(=O)C(C)(C)CN(CC)CC)cc1,35,-25,nt,101*,-6,-3%
COC(=O)c1ccc(-n2c(C)ccc2-c2ccccc2)cc1,-14,-1,4,5,13,nt
COC1=C(Br)C(=O)c2nc(C)ccc2C1=O,-7,95*,3,186*,-6,-8%
COc1ccc(NC(=O)CN2CCN(S(=O)(=O)N3CCCCCC3)CC2)cc1,-10,0,nt,74*,1,3%
CCCC(=O)N1CCC2(CC1)CN[C@H](CO)c1c2c2ccc(OC)cc2n1C,nt,nt,nt,nt,-2,nt
COCC(=O)N1CC[C@H]2[C@H](CO)Nc3ccc(C#Cc4ccc(F)cc4)cc3[C@H]21,16,3,nt,nt,4,nt
C/C(CC(=O)NCCCN1CCOCC1)=N\NC(=O)COc1ccc(Cl)cc1,nt,nt,2,65*,nt,-7%
Cc1cccc(-c2ccc([C@@H]3[C@@H](CO)N4CCCCN(C(=O)c5cccnc5)C[C@@H]34)cc2)c1,7,5,7[16.7 µM],nt,-5,nt
COc1ccc(CN(C(=O)c2cccc(OC)c2)C2CCS(=O)(=O)C2)cc1 (configuration not stated),-5,-1,-9,52*,-1,-3%
CCCNC(=O)N1CC2(CCN(C(C)=O)CC2)c2c(n(C)c3cc(OC)ccc23)[C@@H]1CO,2,-2,nt,nt,3,nt
Cc1ccc(C(=O)NC2(O)C(=O)c3ccccc3C2=O)cc1C,-1,22,-2,110*,-8,3%
SMILES,RAD52 inh,CASP6 VEID inh,miR-122 sensor,NSD2 inh,MLL AF4-AF9 inh,AlphaScreen art
C[C@@H]1CN([C@@H](C)CO)C(=O)c2cc(NS(=O)(=O)c3cn(C)cn3)ccc2O[C@@H](C)CCCCO[C@@H]1CN(C)C(=O)NC1CCCCC1,-11,-2,15[16.7 µM],nt,-1,nt
COc1cc(NC(=O)CCn2c(=O)oc3ccccc32)cc(OC)c1OC,-7,4,-2,51*,?,3%
O=C(C1CCCCC1)N1C[C@H]2[C@@H](c3ccccc31)[C@H](CO)N2C(=O)c1ccccc1F,-4,1,0[16.7 µM],nt,0,nt
CS(=O)(=O)Nc1ccc2c(c1)[C@H]1C[C@H](CC(=O)NCc3cccc(F)c3)O[C@H](CO)[C@H]1O2,-10,-3,-5[16.7 µM],nt,-1,nt
Cc1ccccc1Nc1nc(N)nc(COC(=O)c2ccco2)n1,-5,1,-5,-2,0,nt
CCOC(=O)NCCc1c(C)nc2c(c(C)nn2C(C)(C)C)c1C,nt,nt,-3,68*,nt,-6%
CCCCCc1ccc(OCCCC[n+]2ccccc2)c(CCCCC)c1,nt,nt,-12,13,nt,nt
Cc1ccc(C)c(N2CCN(C(=S)Nc3ccc4nc(N5CCN(C)CC5)cc(C)c4c3)CC2)c1,11,-25,nt,-4,3,nt
C[C@@H]1CCCCO[C@@H](CN(C)S(C)(=O)=O)[C@H](C)CN([C@H](C)CO)C(=O)c2cc(NS(=O)(=O)c3cn(C)cn3)ccc2O1,7,1,7[16.7 µM],nt,-1,nt
O=C1NC(NS(=O)(=O)c2ccccc2)(C(F)(F)F)C(=O)N1c1cccc(Cl)c1 (configuration not stated),-11,1,-7,96*,-3,-2%
O=c1[nH]n2c(=O)c3c([nH]c2c1N=Nc1cccc(C(F)(F)F)c1)CCCC3,nt,nt,10,125*,nt,-8%
O=C(Cc1csc(N2CCOCC2)n1)N/N=C/c1ccc(O)c(O)c1O,-19,19,-5,77*,-6,-9%
O=Cc1ccc(OC(=O)C2CC(=O)N(c3ccc(F)cc3)C2)cc1 (configuration not stated),nt,nt,-5,125*,nt,7%
CCN(CC)CCCNC1=C(Cl)C(=O)c2ccccc2C1=O,15,38*,-14,112*,5,-5%
CC(/C=C1\SC(=S)N(NS(=O)(=O)c2ccccc2)C1=O)=C\c1ccccc1,-30,22,4,55*,2,-10%
O=C(CNC(=O)c1ccco1)NCC(=O)OCc1ccccc1Cl,-16,2,nt,56*,0,-2%
C[C@@H]1CN([C@H](C)CO)C(=O)c2cc(NC(=O)Nc3ccc(F)cc3)ccc2O[C@@H](C)CCCCO[C@@H]1CN(C)C(=O)c1ccccc1,-12,-2,1[16.7 µM],nt,-9,nt
O=C(CSc1nc2ccccc2o1)N/N=C/c1ccc(O)c(O)c1,5,63*,-1,116*,14,2.2µM*
CCOC(=O)c1c(C)[nH]c(C)c1C(=O)COC(=O)[C@@H]1CCCN1S(=O)(=O)c1ccc(Cl)cc1,-17,9,-3,76*,17,-5%
O=C(CCc1ccccc1)NCCCN1CCOCC1,nt,nt,-4,98*,nt,0%
COc1ccc(N(CC(=O)NCCSc2ccccn2)S(C)(=O)=O)cc1,-1,-3,-10,127*,nt,-3%
CC1=C(c2ccccc2)[N+](=O)C2(CCCC2)N1[O-],nt,nt,1,-4,nt,nt
Cc1sc2nc[nH]c(=S)c2c1-c1ccccc1,-1,4,nt,86*,2,-5%
C/C(=N\NC(=O)CSc1nc2ccccc2o1)c1ccc(O)cc1,-12,1,3,51*,-3,-5%
